Assay results: PubChem BioAssay (EPA / NIEHS)
Inconclusive results are not listed. Active and inactive are the calls of the source. Rule for the calls, unless noted: active = hit-call score of the fitted dose curve at least 0.9, where 1 is the maximum; inactive = score below 0.9.

Tests used:
[1] = biological target: Paired box protein Pax-6 (Homo sapiens) (UniProt P26367); assay: ATG_Pax6_CIS: Attagene CIS-FACTORIAL HepG2 Assay for human Paired Box 6 (PAX6) (AID 2282956); settings: HepG2 CIS-FACTORIAL PAX6 reporter transcription, RNA readout; actives raise or lower the signal
How it was run: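 HepG2 cells transiently transfected with multiplexed cis-promoter reporter units (endogenous TF activity) were dosed for 24 h. Reporter mRNA was quantified by RT-PCR, 6-FAM labeling, HpaI digestion and capillary electrophoresis; bidirectional fitting versus DMSO baseline.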

[2] = ATG_PXRE_CIS: Attagene CIS-FACTORIAL HepG2 Assay for human Pregnane X Receptor Element (PXRE) (AID 2282957); settings: HepG2 Attagene CIS-FACTORIAL PXRE reporter, mRNA; actives raise or lower the signal
How it was run: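 Multiplexed cis-reporter assay in transiently transfected human HepG2 cells; 24 h chemical exposure. Reporter transcripts quantified by RT-PCR with fluorescent labeling and capillary electrophoresis.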

[3] = ATG_PPRE_CIS: Attagene CIS-FACTORIAL HepG2 Assay for human Peroxisome Proliferator-activated Response Element (PPRE) (AID 2282958); settings: HepG2 PPRE cis-element reporter, Attagene transcription factor profiling; actives raise or lower the signal
How it was run: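 DMSO served as negative control and baseline for bidirectional curve fitting. Signal came from PPRE-regulated reporter mRNA in HepG2 cells, measured 24 h post-dosing by RT-PCR, 6-FAM primer extension and capillary electrophoresis.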

[4] = ATG_RORE_CIS: Attagene CIS-FACTORIAL HepG2 Assay for human RAR-related Orphan Receptor Element (RORE) (AID 2282959); settings: HepG2 Attagene cis-factorial RORE reporter, mRNA; actives raise or lower the signal
How it was run: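 Transfect HepG2 with MRTUs; treat 24 h; extract RNA; RT with oligo(dT); PCR with reporter-specific primers; 6-FAM primer extension; HpaI digest 2 h at 37 C; capillary electrophoresis. Fit vs DMSO, bidirectional.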

[5] = ATG_Sox_CIS: Attagene CIS-FACTORIAL HepG2 Assay for human SRY-box transcription factor (SOX) (AID 2282960); settings: HepG2 Attagene cis-factorial SOX reporter, mRNA; actives raise or lower the signal
How it was run: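 Fluorescence-labelled cDNA fragments from reporter transcripts, sized by CE, give the signal. Cells: HepG2, transiently transfected with cis-regulated reporter units. Exposure 24 h; DMSO negative control; bidirectional curve fitting.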

[6] = biological target: Transcription factor Sp1 (Homo sapiens) (UniProt P08047); assay: ATG_Sp1_CIS: Attagene CIS-FACTORIAL HepG2 Assay for human Specificity Protein 1 (Sp1) (AID 2282961); settings: HepG2 Sp1 cis-reporter transcription, actives raise or lower the signal
How it was run: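 Chemicals are dosed onto HepG2 cells transfected with multiple cis-promoter reporter constructs, and after 24 h reporter RNA is reverse-transcribed, PCR-amplified and resolved by capillary electrophoresis for fluorescence quantitation; activity is scored up or down against DMSO.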

[7] = ATG_SREBP_CIS: Attagene CIS-FACTORIAL HepG2 Assay for human Sterol Regulatory Element Binding (SREBP) (AID 2282962); settings: HepG2 Attagene cis-factorial SREBP reporter, mRNA; actives raise or lower the signal
How it was run: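 HepG2 cells transiently transfected with multiplexed cis-element reporter units report endogenous transcription factor activity. After 24 h of chemical exposure, reporter mRNA was quantified by RT-PCR, 6-FAM labelling, HpaI digestion and capillary electrophoresis; bidirectional fits used DMSO as baseline.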

[8] = biological target: Signal transducer and activator of transcription 3 (Homo sapiens) (UniProt P40763); assay: ATG_STAT3_CIS: Attagene CIS-FACTORIAL HepG2 Assay for human Signal Transducer and Activator of Transcription 3 (STAT3) (AID 2282963); settings: HepG2, Attagene cis-factorial STAT3 reporter transcription; actives raise or lower the signal
How it was run: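 HepG2 cells transiently transfected with cis-element-driven multiple reporter transcription units; after 24 h chemical exposure, reporter mRNA measured by RT-PCR, 6-FAM primer-extension labelling, HpaI digestion and capillary electrophoresis. Bidirectional fitting versus DMSO baseline.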

[9] = ATG_TA_CIS: Attagene CIS-FACTORIAL HepG2 Assay for human TA Basal Promoter (AID 2282964); settings: HepG2 Attagene CIS-factorial TA basal promoter reporter; actives raise or lower the signal
How it was run: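 Cis-factorial format in HepG2: reporters report endogenous factors, not chimeric Gal4 fusions. After 24 h treatment, reporter transcripts were measured by RT-PCR-capillary electrophoresis fluorescence, analysed bidirectionally versus DMSO.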

[10] = ATG_TCF_b_cat_CIS: Attagene CIS-FACTORIAL HepG2 Assay for human T-Cell-Factor with beta-catenin (TCF/b-cat) (AID 2282965); settings: HepG2 TCF/beta-catenin cis-reporter transcription, actives raise or lower the signal
How it was run: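 HepG2 cells transiently transfected with multiple cis-promoter-regulated reporter transcription units, so endogenous transcription factor activity is measured. Reporter mRNA read 24 hours after dosing by RT-PCR, fluorescent labelling and capillary electrophoresis; bidirectional fitting against DMSO.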

[11] = ATG_TAL_CIS: Attagene CIS-FACTORIAL HepG2 Assay for human TAL Basal Promoter (AID 2282966); settings: HepG2 Attagene cis-factorial TAL promoter reporter; actives raise or lower the signal;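 note: background control endpoint measuring basal TAL promoter reporter mRNA not a specific factor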
How it was run: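 Steps: transfect HepG2 with multiple reporter transcription units; dose 24 h; isolate RNA, reverse-transcribe, PCR-amplify, label with 6-FAM, digest with HpaI; resolve by capillary electrophoresis. Bidirectional fitting against DMSO baseline.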

[12] = ATG_TGFb_CIS: Attagene CIS-FACTORIAL HepG2 Assay for human Transforming Growth Factor (TGF) (AID 2282967); settings: HepG2 Attagene CIS TGFb reporter, mRNA transcription; actives raise or lower the signal
How it was run: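 Multiplexed cis-reporter HepG2 system, 24 h treatment; mRNA induction read by fluorescence after RT-PCR and CE; DMSO negative control, bidirectional curve fitting.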

[13] = ATG_VDRE_CIS: Attagene CIS-FACTORIAL HepG2 Assay for human Vitamin D Receptor Element (VDRE) (AID 2282968); settings: HepG2 VDRE cis-reporter transcription, actives raise or lower the signal
How it was run: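 HepG2 cells transiently transfected with cis-element reporter units, dosed 24 h; reporter mRNA measured by RT-PCR, 6-FAM labeling, HpaI digestion and capillary electrophoresis. Activity fitted bidirectionally against DMSO baseline.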

[14] = biological target: Nuclear receptor subfamily 1 group I member 3 (Homo sapiens) (UniProt Q14994); assay: ATG_CAR_TRANS: Attagene TRANS-FACTORIAL HepG2 Assay for human Constitutive Androstane Receptor (CAR) (AID 2282969; active = hit-call score of the fitted dose curve at least 0.9, where 1 is the maximum;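 note: activators raise reporter mRNA above DMSO so AC50 marks induction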); settings: HepG2 Attagene TRANS-FACTORIAL CAR reporter
How it was run: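 HepG2 cells transiently transfected with multiplexed GAL4-UAS reporter units expressing chimeric NR-Gal4 proteins; compound exposure 24 h. Reporter mRNA measured by RT-PCR, 6-FAM labelling, HpaI digestion and capillary electrophoresis; gain-of-signal fitted against DMSO baseline.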

[15] = biological target: X-box-binding protein 1 (Homo sapiens) (UniProt P17861); assay: ATG_Xbp1_CIS: Attagene CIS-FACTORIAL HepG2 Assay for human X-box Binding Protein 1 (XBP1) (AID 2282972); settings: HepG2 XBP1 cis-element reporter, Attagene multiplex; actives raise or lower the signal
How it was run: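 HepG2 cells transiently transfected with cis-regulated multiple reporter transcription units; endogenous transcription factor activity measured 24 hours after chemical dosing. Reporter mRNA quantified by RT-PCR, 6-FAM primer extension, HpaI digestion and capillary electrophoresis; bidirectional fitting versus DMSO.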

[16] = ATG_M_19_TRANS: Attagene TRANS-FACTORIAL HepG2 Assay for M19 Transcription Factor (Internal Marker) (AID 2282974; active = hit-call score of the fitted dose curve at least 0.9, where 1 is the maximum); settings: HepG2 Attagene TRANS-FACTORIAL M19 internal marker reporter
How it was run: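 Multiplexed TRANS format: HepG2 liver cells bearing transient GAL4-UAS reporter units, chemical treatment 24 h, reporter transcripts quantified by RT-PCR plus capillary electrophoresis. DMSO defines baseline.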

[17] = ATG_GAL4_TRANS: Attagene TRANS-FACTORIAL HepG2 Assay for GAL4 (Internal Marker) (AID 2282976; active = hit-call score of the fitted dose curve at least 0.9, where 1 is the maximum); settings: HepG2 Attagene TRANS GAL4 internal marker reporter
How it was run: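 Liver HepG2 line bearing multiplexed GAL4-UAS reporter constructs; 24 h chemical treatment. Transcripts were quantified as fluorescent fragments on capillary electrophoresis after RT-PCR and HpaI cut, with activity fitted upward from DMSO.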

[18] = biological target: Estrogen receptor (Homo sapiens) (UniProt P03372); assay: ATG_ERa_TRANS: Attagene TRANS-FACTORIAL HepG2 Assay for human Estrogen Receptor alpha (ERa) (AID 2282970; active = hit-call score of the fitted dose curve at least 0.9, where 1 is the maximum); settings: HepG2 Attagene TRANS ERa GAL4 reporter, mRNA
How it was run: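 Multiplexed cell-based reporter format in HepG2: chimeric ERa-Gal4 protein drives GAL4-UAS reporter transcription. Fluorescent reporter mRNA quantified by capillary electrophoresis 24 hours after dosing; endpoint fitted as signal gain against DMSO.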

[19] = biological target: Estrogen-related receptor gamma (Homo sapiens) (UniProt P62508); assay: ATG_ERRg_TRANS: Attagene TRANS-FACTORIAL HepG2 Assay for human Estrogen-Related Receptor gamma (ERRg) (AID 2282977; active = hit-call score of the fitted dose curve at least 0.9, where 1 is the maximum;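 note: hits increase reporter signal over DMSO so potencies reflect activators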); settings: HepG2 Attagene TRANS reporter, ERRg transactivation
How it was run: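 HepG2 cells transiently transfected with multiplexed GAL4-UAS reporter units and chimeric NR-Gal4 constructs were exposed to test chemicals for 24 h. Reporter mRNA was measured by RT-PCR, 6-FAM primer extension, HpaI digestion and capillary electrophoresis; gain-of-signal versus DMSO.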

Measured: AC50

Sequence of X-box-binding protein 1 (Homo sapiens) (P17861 whole entry, looked up): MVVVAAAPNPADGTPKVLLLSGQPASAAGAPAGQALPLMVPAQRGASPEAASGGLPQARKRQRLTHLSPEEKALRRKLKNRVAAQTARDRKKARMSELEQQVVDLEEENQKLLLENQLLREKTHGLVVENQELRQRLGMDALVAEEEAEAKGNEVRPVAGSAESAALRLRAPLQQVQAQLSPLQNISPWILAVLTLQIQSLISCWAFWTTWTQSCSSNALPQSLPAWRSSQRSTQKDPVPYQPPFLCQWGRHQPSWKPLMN
Sequence of Estrogen receptor (Homo sapiens) (P03372 whole entry, looked up, the tested form may be a part): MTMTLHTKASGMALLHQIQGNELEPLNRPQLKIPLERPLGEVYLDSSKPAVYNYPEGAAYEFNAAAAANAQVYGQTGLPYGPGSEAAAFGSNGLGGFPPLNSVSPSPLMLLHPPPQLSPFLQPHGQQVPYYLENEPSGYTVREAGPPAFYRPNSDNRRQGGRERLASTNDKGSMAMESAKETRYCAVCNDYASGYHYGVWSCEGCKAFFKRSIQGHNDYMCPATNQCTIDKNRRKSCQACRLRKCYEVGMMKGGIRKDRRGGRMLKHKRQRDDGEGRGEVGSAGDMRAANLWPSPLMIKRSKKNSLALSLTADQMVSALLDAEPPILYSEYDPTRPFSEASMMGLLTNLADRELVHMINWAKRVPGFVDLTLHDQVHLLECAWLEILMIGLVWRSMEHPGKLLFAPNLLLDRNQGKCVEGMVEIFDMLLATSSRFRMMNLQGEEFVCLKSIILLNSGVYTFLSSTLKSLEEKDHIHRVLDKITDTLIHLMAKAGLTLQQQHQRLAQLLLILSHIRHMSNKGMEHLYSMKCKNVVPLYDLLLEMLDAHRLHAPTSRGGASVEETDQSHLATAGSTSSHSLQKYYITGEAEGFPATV
Sequence of Transcription factor Sp1 (Homo sapiens) (P08047 whole entry, looked up): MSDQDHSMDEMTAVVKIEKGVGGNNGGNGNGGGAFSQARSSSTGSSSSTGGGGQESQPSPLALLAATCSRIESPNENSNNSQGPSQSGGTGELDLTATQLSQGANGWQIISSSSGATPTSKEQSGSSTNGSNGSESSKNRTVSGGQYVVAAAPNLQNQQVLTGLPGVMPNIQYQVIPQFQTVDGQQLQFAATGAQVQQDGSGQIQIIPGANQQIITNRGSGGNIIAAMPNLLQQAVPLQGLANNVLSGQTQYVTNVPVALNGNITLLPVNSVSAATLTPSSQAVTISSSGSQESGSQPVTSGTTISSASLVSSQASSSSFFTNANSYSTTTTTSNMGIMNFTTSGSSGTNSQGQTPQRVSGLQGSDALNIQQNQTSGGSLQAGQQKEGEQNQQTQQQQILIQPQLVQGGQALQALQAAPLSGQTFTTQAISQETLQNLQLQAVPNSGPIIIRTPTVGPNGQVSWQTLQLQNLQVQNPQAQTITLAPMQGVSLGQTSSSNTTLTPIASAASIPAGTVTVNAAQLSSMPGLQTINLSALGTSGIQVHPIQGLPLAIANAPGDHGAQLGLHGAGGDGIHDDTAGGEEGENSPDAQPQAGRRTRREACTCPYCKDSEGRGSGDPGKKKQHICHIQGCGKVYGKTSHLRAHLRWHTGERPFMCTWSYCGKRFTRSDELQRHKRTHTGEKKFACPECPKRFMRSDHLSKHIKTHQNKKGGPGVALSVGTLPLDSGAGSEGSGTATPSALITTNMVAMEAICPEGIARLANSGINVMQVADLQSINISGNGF
Sequence of Signal transducer and activator of transcription 3 (Homo sapiens) (P40763 whole entry, looked up): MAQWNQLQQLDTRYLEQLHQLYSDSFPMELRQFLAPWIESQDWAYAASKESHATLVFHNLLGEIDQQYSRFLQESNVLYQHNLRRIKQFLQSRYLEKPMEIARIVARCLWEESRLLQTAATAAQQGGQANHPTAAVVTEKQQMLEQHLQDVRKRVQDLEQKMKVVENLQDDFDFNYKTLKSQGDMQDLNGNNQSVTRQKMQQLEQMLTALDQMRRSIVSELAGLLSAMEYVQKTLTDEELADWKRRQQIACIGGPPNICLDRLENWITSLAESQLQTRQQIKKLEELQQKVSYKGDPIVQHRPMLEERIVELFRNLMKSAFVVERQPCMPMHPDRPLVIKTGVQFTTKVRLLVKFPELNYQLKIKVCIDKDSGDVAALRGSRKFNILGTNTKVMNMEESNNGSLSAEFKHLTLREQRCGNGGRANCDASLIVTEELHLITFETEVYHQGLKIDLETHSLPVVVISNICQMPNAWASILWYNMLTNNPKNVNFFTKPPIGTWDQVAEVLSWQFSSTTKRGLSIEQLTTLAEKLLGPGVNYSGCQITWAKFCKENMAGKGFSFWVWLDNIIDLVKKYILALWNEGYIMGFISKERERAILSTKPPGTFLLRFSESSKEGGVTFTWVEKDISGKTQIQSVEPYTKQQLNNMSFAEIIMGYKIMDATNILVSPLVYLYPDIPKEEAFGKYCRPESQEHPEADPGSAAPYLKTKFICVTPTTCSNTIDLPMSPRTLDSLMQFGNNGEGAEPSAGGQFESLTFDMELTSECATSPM
Sequence of Paired box protein Pax-6 (Homo sapiens) (P26367 whole entry, looked up): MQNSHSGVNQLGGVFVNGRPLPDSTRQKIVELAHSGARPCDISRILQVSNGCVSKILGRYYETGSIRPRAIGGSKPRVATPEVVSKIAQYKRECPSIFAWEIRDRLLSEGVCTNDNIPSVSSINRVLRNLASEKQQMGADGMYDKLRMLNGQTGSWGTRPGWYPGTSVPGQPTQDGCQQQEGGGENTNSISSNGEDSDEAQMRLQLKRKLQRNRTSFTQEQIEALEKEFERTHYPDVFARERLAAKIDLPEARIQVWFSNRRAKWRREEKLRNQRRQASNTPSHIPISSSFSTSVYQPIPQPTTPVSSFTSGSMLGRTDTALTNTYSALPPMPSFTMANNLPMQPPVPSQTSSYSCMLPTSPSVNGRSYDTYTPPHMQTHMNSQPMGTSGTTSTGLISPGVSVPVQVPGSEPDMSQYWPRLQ
Sequence of Nuclear receptor subfamily 1 group I member 3 (Homo sapiens) (Q14994 whole entry, looked up, the tested form may be a part): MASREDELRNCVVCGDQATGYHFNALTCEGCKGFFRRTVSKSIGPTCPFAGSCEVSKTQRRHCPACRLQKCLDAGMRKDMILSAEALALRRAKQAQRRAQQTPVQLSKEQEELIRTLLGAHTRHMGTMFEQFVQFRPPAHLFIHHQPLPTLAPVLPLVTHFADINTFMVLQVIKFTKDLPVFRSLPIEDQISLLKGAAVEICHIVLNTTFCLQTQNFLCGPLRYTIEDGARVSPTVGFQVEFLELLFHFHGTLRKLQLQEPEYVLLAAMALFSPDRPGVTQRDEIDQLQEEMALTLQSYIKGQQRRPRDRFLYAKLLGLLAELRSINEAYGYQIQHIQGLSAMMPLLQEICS
Sequence of Estrogen-related receptor gamma (Homo sapiens) (P62508 whole entry, looked up, the tested form may be a part): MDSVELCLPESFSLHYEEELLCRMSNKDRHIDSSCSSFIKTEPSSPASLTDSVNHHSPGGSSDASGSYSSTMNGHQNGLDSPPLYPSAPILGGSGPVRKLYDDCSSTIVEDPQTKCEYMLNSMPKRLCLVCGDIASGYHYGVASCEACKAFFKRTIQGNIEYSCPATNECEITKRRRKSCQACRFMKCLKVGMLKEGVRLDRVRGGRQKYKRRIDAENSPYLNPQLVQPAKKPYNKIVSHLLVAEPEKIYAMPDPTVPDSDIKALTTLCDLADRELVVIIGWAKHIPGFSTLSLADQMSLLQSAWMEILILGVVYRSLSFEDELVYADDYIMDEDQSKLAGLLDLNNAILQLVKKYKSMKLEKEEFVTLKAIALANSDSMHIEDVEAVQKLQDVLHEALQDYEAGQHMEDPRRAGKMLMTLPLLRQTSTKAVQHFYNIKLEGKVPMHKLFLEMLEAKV

CC1CCC(C(C)(C)O)CC1 (stereo unspecified)
inactive: [1] | [2] | [3] | [4] | [5] | [6] | [7] | [8] | [9] | [10] | [11] | [12] | [13] | [14] | [15] | [16] | [17]

CC1(CO)CN(c2ccccc2)NC1=O (stereo unspecified)
inactive: [1] | [2] | [3] | [4] | [5] | [6] | [7] | [8] | [9] | [10] | [11] | [12] | [13] | [14] | [15]

CCCCCCCCCC=O
inactive: [1] | [2] | [4] | [5] | [6] | [7] | [8] | [9] | [10] | [11] | [12] | [13] | [18] | [15]
active: [3] 46.1 µM

CCCCCCOC(=O)CC
inactive: [1] | [2] | [3] | [4] | [5] | [6] | [7] | [8] | [9] | [10] | [11] | [12] | [13] | [18] | [15]

CC(=O)OCCC(C)CC(C)(C)C (stereo unspecified)
inactive: [1] | [2] | [3] | [4] | [5] | [6] | [7] | [8] | [9] | [10] | [11] | [12] | [13] | [14] | [18] | [15]

CCCCCCCCC
inactive: [1] | [2] | [3] | [4] | [5] | [6] | [7] | [8] | [9] | [10] | [11] | [12] | [13] | [18] | [15] | [16]

C[Si](O[Si](C)(C)C)O[Si](C)(C)C
active: [2] 13.4 µM
inactive: [1] | [3] | [4] | [5] | [6] | [7] | [8] | [9] | [10] | [11] | [12] | [13] | [14] | [15] | [16]

CC(CC(C)(C)C)CC(C)(C)CC(C)(C)C (stereo unspecified)
inactive: [1] | [2] | [3] | [4] | [5] | [6] | [7] | [8] | [9] | [10] | [11] | [12] | [13] | [14] | [15]

CCCC(C)C=O (stereo unspecified)
inactive: [1] | [2] | [3] | [4] | [5] | [6] | [7] | [8] | [9] | [10] | [11] | [12] | [13] | [14] | [15] | [19]
